# Screening data from PubChem BioAssay.
# A selection: hits, their analogues and other compounds. The true share with any hit is near 3.3%.
# SSB-PriA inh: inhibitors of Klebsiella pneumoniae PriA binding to SSB C-terminal tail | inhibition, % at 33 µM | AlphaScreen SSBct-PriA binding, biotinylated peptide | hit rate 0.6% among 430,000; in the data active means inhibition mostly above about 37%, no sharp cut-off; inactive means mostly below about 20%;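 further: plate controls were negative control peptide for no effect and reference peptide for full effect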
# Anthrax LF inh2: anthrax lethal factor protease inhibition; hit rate 0.12% among 360,000; P15917; AID 588501; multiplex microsphere protease cleavage assay, LF; inhibition, % at 10 µM; further: plate controls were buffer without enzyme for full effect and enzyme alone for no effect
# MazEF act: increases E. coli MazEF RNase cleavage of RNA. P0AE70. FAM/BHQ RNA-DNA oligo cleavage fluorescence, 5 h. activation, % at 20 µM. hit rate 0.32% among 350,000; in the data active means activation above about 50%
# Target sequence (P0AE70 whole entry, looked up): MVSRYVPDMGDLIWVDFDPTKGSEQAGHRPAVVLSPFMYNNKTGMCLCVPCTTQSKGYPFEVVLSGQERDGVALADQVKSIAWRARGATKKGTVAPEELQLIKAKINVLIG
# BoNT F protease: blocks Botulinum neurotoxin F light chain protease | Multiplex microsphere protease cleavage assay, flow cytometry | inhibition, % at 10 µM | hit rate 0.22% among 360,000; in the data active means inhibition above about 35%, passing the limit was not always enough; inconclusive means no clear call, values can overlap the other calls; further: plate controls were buffer without enzyme for full effect and enzyme alone for no effect
# BoNT A protease: BoNT A light chain protease inhibition; hit rate 0.17% among 360,000; inhibition, % at 10 µM; multiplex microsphere protease substrate cleavage, flow cytometry; AID 588499; further: plate controls were buffer without enzyme for full effect and enzyme alone for no effect
# Bead autofluor: counter-screen for toxin protease inhibitors: compound fluorescence. hit rate 3.1% among 360,000. compound autofluorescence counterscreen, microsphere flow cytometry; stronger effect = higher value. fluorescence intensity (no concentration beside the values); in the data active means fluorescence intensity above about 16000; inconclusive means no clear call, values can overlap the other calls
# Numbers without * were called inactive; ? = inconclusive; . = no result shown. Unless noted, no stated cut-off is given here; in the data, active means inhibition above about 30%; inconclusive means no clear call, values can overlap the other calls; inactive means below that.
SMILES,SSB-PriA inh,Anthrax LF inh2,MazEF act,BoNT F protease,BoNT A protease,Bead autofluor
CONC=NC(=S)Nc1ncc(C(F)(F)F)cc1Cl,-7,.,.,.,.,.
Cc1cc(NS(=O)(=O)c2ccc(NC(=O)c3coc(NC(=O)c4cc(C)on4)n3)cc2)nc(C)n1,-13,.,.,.,.,.
Cc1cc(=O)n(CCNC(=O)c2ccc3ccccc3c2)cn1,-2,.,.,.,.,.
CCC(C)NC(=O)Nc1ccc(Br)cc1 (centres undefined),-25,0,4,0,0,2256
COc1ccc(Nc2nc3cc(C)ccc3cc2C#N)c(OC)c1,-6,-1,62*,-2,1,2471
Cc1ccccc1S(=O)(=O)Cc1ccc(C(=O)NCCCN2CCN(C)CC2)o1,-8,-5,3,-4,-2,22715*
CSc1ccc(C2C(C(=O)c3ccco3)=C(O)C(=O)N2c2nnc(SC)s2)cc1 (centres undefined),-7,-2,187*,-3,-4,7823
Cc1cccc(NC(=S)N=Nc2c(O)n(CN3CCOCC3)c3ccccc23)c1C,-2,1,10,-8,2,2344
Clc1ccc(Cc2ccccc2)nn1,-8,-2,5,-4,-2,21162*
COc1ccc(-n2nnnc2S(=O)(=O)CC(=O)N2CCCCC2)cc1,-9,-7,8,-3,0,5100
COc1cccc(C2=NOC(C(=O)Nc3cccnc3Cl)C2)c1OC (centres undefined),-19,3,0,0,-1,2430
CCOC(=O)CC(=O)CSc1ccc2nnc(-c3cccc(F)c3)n2n1,6,2,-3,-4,?,16650*
Cc1c(-c2nc(N)nc(Nc3ccccc3F)n2)oc2ccccc12,0,-4,3,-3,-3,24893*
COc1cc(OC)c(C2C(C(=O)Nc3ccc(C)cc3C)=C(C)Nc3ncnn32)cc1OC (centres undefined),-2,-3,1,-1,0,23198*
CCC(C)(C)c1ccc(OCCN2C(=O)NC(C)(C)C2=O)cc1,-9,0,0,2,1,22180*
Nc1ncnc2nc(SCCN3CCCCC3)[nH]c12,-18,-2,4,0,0,16379*
O=C(Cc1n[nH]c(=O)[nH]c1=O)N/N=C/c1c(O)ccc2ccccc12,.,1,71*,-2,4,2711
N#CCCn1cc(C(N)=O)c(-c2ccc3ccccc3c2)n1,-5,19,2,-28,1,3976
Cc1c(C(=O)N2CCC(S(=O)(=O)c3nncn3C)CC2)cnn1-c1ccccc1,0,.,.,.,.,.
Nc1ccc(C(=O)c2ccc3c(c2)OCCO3)cc1N,19,0,4,-6,0,21110*
O=C(COc1ccccc1)Nc1nnc(S(=O)(=O)N2CCCCC2)s1,-15,-1,-9,-2,-1,5606
NC(=O)c1ccc(-n2nnnc2SCC(=O)Nc2ccccc2F)cc1,-3,-16,98*,-34,-1,3112
COc1ccc(NC(=O)CN2CCN(S(=O)(=O)c3ccc(Cl)cc3)CC2)cc1,-4,0,3,-3,-2,22877*
O=C(Nc1nccs1)C1COc2ccccc2C1 (centres undefined),-16,.,.,.,.,.
COC(=O)c1ccccc1NC(=O)CSc1nc(N2CCc3ccccc3C2)nc2ccccc12,-21,.,.,.,.,.
SMILES,SSB-PriA inh,Anthrax LF inh2,MazEF act,BoNT F protease,BoNT A protease,Bead autofluor
COc1ccc(N2CCN(C(=O)CN=C3NS(=O)(=O)C(c4ccc(C)cc4)=C3C)CC2)cc1,2,0,5,-1,-3,17288*
CC1CC(C)(C)N2C(=O)C3(Nc4ccccc4S3)c3cccc1c32 (centres undefined),28,-3,3,-2,?,22846*
O=C(Nc1ccc(SC(F)F)cc1)c1ccc(Cl)c([N+](=O)[O-])c1,10,.,.,.,.,.
Cc1cc(NC(=O)C(=O)NCCC2=CCCCC2)c2ccccc2n1,1,.,.,.,.,.
C#CCn1c(=NC(=O)c2ccnn2C)sc2cc(OC)ccc21,-5,.,.,.,.,.
O=C(Cc1cccc(C(F)(F)F)c1)Nc1ccc(S(=O)(=O)N2CCCC2)cc1,-10,1,-2,-8,-3,5746
C=CCNC(=S)NNC(=O)c1cccc(Br)c1,-4,-3,-1,-5,-1,2576
Cc1cc(C(=O)Nc2nc(-c3ccccn3)cs2)n(C)n1,118*,.,.,.,.,.
CC(=O)Nc1ccc(Nc2ncnc3c2cnn3-c2cccc(C)c2)cc1,-13,-18,-3,11,7,19017*
Cc1cccc(Cn2ncc(Cl)c(Cl)c2=O)c1,-26,1,-4,0,0,16414*
O=C(NCc1c(F)cccc1F)c1ccc(Cn2cnc3ccccc32)o1,-11,.,.,.,.,.
O=c1cccnn1CCNS(=O)(=O)c1cc(C(F)(F)F)ccc1Cl,1,.,.,.,.,.
O=C(Cc1nc(-c2cnccn2)no1)NNC(=O)Nc1ccccc1,6,35*,4,?,?,4072
COC(=O)CNC(=O)c1c(-c2ccccc2Cl)noc1C,-8,1,-2,-1,0,2239
Cc1cccc(NC(=O)c2ccc(NCCc3ccccc3)c([N+](=O)[O-])c2)c1,-1,0,575*,1,0,2201
Cc1cc(=O)[nH]c(-n2nc(C)c(CCC(=O)NCCC3=CCCCC3)c2C)n1,2,.,.,.,.,.
Cc1noc(C)c1CCC(=O)Nc1ccccc1-c1ccc(=O)[nH]n1,9,.,.,.,.,.
COc1ccc(C(=O)Nc2nnc(S(=O)(=O)N3CCCCCC3)s2)cc1OC,82*,-2,-7,-14,-1,4929
CCSc1nnc(-c2cccc(S(=O)(=O)N(CC)CC)c2)n1Cc1ccccc1,-8,-2,-9,-3,?,16031
CC(=O)Nc1ccc(Oc2cnccn2)cc1,-11,-1,7,3,1,1980
O=C(c1ccsc1)N1CC(S(=O)(=O)c2ccc(Cl)cc2)C1,-17,.,.,.,.,.
O=C(Nc1ccc(Cl)c(Cl)c1)Nc1ccccc1Cc1nc(-c2cnccn2)no1,-10,.,.,.,.,.
O=C(Nc1nc2ccc(S(=O)(=O)N3CCCCC3)cc2s1)c1ccncc1,-7,-1,-3,-7,1,3655
CCCCCn1c(NS(=O)(=O)c2ccc(Cl)cc2)c(S(=O)(=O)c2ccc(C)cc2)c2nc3ccccc3nc21,43,.,.,.,.,.
COc1ccc(N(CC(=O)Nc2ccccc2C(=O)NCC(C)C)S(C)(=O)=O)cc1,-10,-1,4,-3,0,2094
COc1ccc(NS(=O)(=O)c2ccc(NC(C)=O)cc2)cc1,0,.,.,.,.,.
O=C(NCCOC(=O)c1ccccc1C(=O)OCCNC(=O)c1cccnc1)c1cccnc1,-10,-12,1,11,6,19258*
CC(C)C(=O)N1CCN(c2ccc([N+](=O)[O-])c(NC(C)c3ccccc3)c2)CC1 (centres undefined),49*,-8,-1,-16,-1,8098
